Screening data (PubChem)
In the library only some 3.9% were active in any assay of this set; here they are far more common.
Bead autofluor = flagged as autofluorescent in microsphere protease counterscreen | compound autofluorescence counterscreen, microsphere flow cytometry; hits give high values | 360,000 compounds, 3.1% hits | fluorescence intensity (test concentration not listed) | AID 624483; in the data active = fluorescence intensity above about 16000; inconclusive = no clear call, values can overlap the other calls
Anthrax LF prot = inhibitors of Bacillus anthracis lethal factor protease | multiplex microsphere protease cleavage assay, LF | 360,000 compounds, 0.12% hits | inhibition, % at 10 µM
MazEF act = MazEF (E. coli) toxin RNase activation | FAM/BHQ RNA-DNA oligo cleavage fluorescence, 5 h | activation, % at 20 µM | 350,000 compounds, 0.32% hits | AID 504720; in the data active = activation above about 50%
BoNT F protease = blocks Botulinum neurotoxin F light chain protease. Multiplex microsphere protease cleavage assay, flow cytometry. inhibition, % at 10 µM. 360,000 compounds, 0.22% hits; in the data active = inhibition above about 35%, passing the limit was not always enough; inconclusive = no clear call, values can overlap the other calls
Vc quorum ag = induces V. cholerae light production without autoinducers; V. cholerae BH1578 lux reporter, luminescence, 6 h; activation, % at 18.7 µM; 350,000 compounds, 0.16% hits; in the data active = activation mostly above about 9.7%, no sharp cut-off; inconclusive = no clear call, values can overlap the other calls; inactive = mostly below about 3.7%
BoNT A protease = blocks Botulinum neurotoxin A light chain protease; multiplex microsphere protease substrate cleavage, flow cytometry; inhibition, % at 10 µM; 360,000 compounds, 0.17% hits; AID 588499
A number is an active result. Rule as the data show it, unless noted: active = inhibition above about 30%; inconclusive = no clear call, values can overlap the other calls; inactive = below that.

For CC1=CC(C)(C)N2C(=O)C3(C(C#N)=C(N)Oc4cc(O)ccc43)c3c(C)c(C)cc1c32 (centres undefined) the results were Bead autofluor 23874, Anthrax LF prot inactive, MazEF act inactive, BoNT F protease inactive, Vc quorum ag inactive and BoNT A protease inactive.
`Nc1nc(N)nc(C2C=CCCC2)n1` (centres undefined) gave Bead autofluor inactive, Anthrax LF prot inactive, MazEF act inactive, BoNT F protease inactive, Vc quorum ag inactive and BoNT A protease inactive.
CC(=NCCN1CCCCC1)c1c(O)n(-c2ccc(Cl)cc2)c(=O)[nH]c1=O was read as Bead autofluor 24548, Anthrax LF prot inactive, MazEF act inactive, BoNT F protease inactive, Vc quorum ag inactive and BoNT A protease inactive.
`CCOC(=O)CNC(=O)COc1coc(CN2CCN(c3ccccc3F)CC2)cc1=O` gave Bead autofluor inactive, Anthrax LF prot inactive, MazEF act inactive, BoNT F protease inactive, Vc quorum ag inactive and BoNT A protease 38.3.
CC1CC(c2ccccc2)n2nc(NC(=O)c3ccco3)nc2N1 (centres undefined) was read as Bead autofluor inactive, Anthrax LF prot inactive, MazEF act inactive, BoNT F protease inconclusive, Vc quorum ag inactive and BoNT A protease inactive.
For CCc1sc(C(=O)NC)cc1Br the results were Bead autofluor 20040, Anthrax LF prot inactive, MazEF act inactive, BoNT F protease inactive, Vc quorum ag inactive and BoNT A protease inactive.
Cc1c(NC(=O)C(C)Sc2nc3ccccc3c(=O)n2CCO)c(=O)n(-c2ccccc2)n1C (centres undefined) was read as Bead autofluor 21769, Anthrax LF prot inactive, MazEF act inactive, BoNT F protease inactive, Vc quorum ag inactive and BoNT A protease inactive.
Cc1ccc(S(=O)(=O)c2c(C)cc(C)nc2Cl)c(C)c1 was read as Bead autofluor 22797, Anthrax LF prot inactive, MazEF act inactive, BoNT F protease inactive, Vc quorum ag inactive and BoNT A protease inconclusive.
For COc1c(C)cc(S(=O)(=O)N2CCOCC2)c(C)c1C the results were Bead autofluor inactive, Anthrax LF prot inactive, MazEF act inactive, BoNT F protease inactive, Vc quorum ag inactive and BoNT A protease inactive.
`O=C(O)c1ccc(S(=O)(=O)NCC2CCCCC2)cc1` gave Bead autofluor inactive, Anthrax LF prot inactive, MazEF act inactive, BoNT F protease inactive, Vc quorum ag inactive and BoNT A protease inactive.
`Cc1ccc(-n2nc(C(=O)O)cc2-c2ccc(Cl)cc2)cc1` gave Bead autofluor inactive, Anthrax LF prot inactive, MazEF act inactive, BoNT F protease inactive, Vc quorum ag inactive and BoNT A protease inactive.
Nc1nc(SCCO)[nH]c(=O)c1NC(=O)c1ccc(Br)o1 was read as Bead autofluor inactive, Anthrax LF prot inactive, MazEF act inactive, BoNT F protease inactive, Vc quorum ag inactive and BoNT A protease inactive.
Screening COC(=O)c1ccccc1COc1cccn2c(N(C)Cc3cccs3)c(C)nc12 returned Bead autofluor inactive, Anthrax LF prot inactive, BoNT F protease inactive, Vc quorum ag inactive and BoNT A protease inactive.
For O=C(N/N=C/c1cccnc1)c1ccc(NC(=O)C(c2ccccc2)c2ccccc2)cc1 the results were Bead autofluor inactive, Anthrax LF prot inactive, MazEF act 61.4, BoNT F protease inactive, Vc quorum ag inactive and BoNT A protease inactive.
Brc1ccc2nc(C3CCCCC3)c(Cc3ccsc3)n2c1 was read as Bead autofluor inactive, Anthrax LF prot inactive, BoNT F protease inactive and BoNT A protease inactive.
`COC(=O)C1=C(C)NC(=O)C1(NS(=O)(=O)c1ccc(NC(C)=O)cc1)C(F)(F)F` (centres undefined) gave Bead autofluor 19985, Anthrax LF prot inactive, MazEF act inactive, BoNT F protease inactive, Vc quorum ag inactive and BoNT A protease inactive.
`COc1ccc(CCNC(=O)c2nonc2N)cc1OC` gave Bead autofluor 20897, Anthrax LF prot inactive, MazEF act inactive, BoNT F protease inactive, Vc quorum ag inactive and BoNT A protease inactive.
Cc1ccccc1/C(N)=N/OC(=O)N1c2ccccc2Sc2ccccc21 was read as Bead autofluor 23999, Anthrax LF prot inactive, MazEF act inactive, BoNT F protease inactive, Vc quorum ag inactive and BoNT A protease inactive.
CC(C)n1cnc2cc(NCc3ccccn3)ccc21 was read as Bead autofluor 20604, Anthrax LF prot inactive, MazEF act inactive, BoNT F protease inactive, Vc quorum ag inactive and BoNT A protease inactive.
For O=C(NCc1cccc(Cl)c1)c1ccc2c(c1)OCO2 the results were Bead autofluor 21016, Anthrax LF prot inactive, MazEF act inactive, BoNT F protease inactive, Vc quorum ag inactive and BoNT A protease inconclusive.
`Cn1c(SCC(=O)Nc2ccccc2F)nnc1-c1cccs1` gave Bead autofluor inactive, Anthrax LF prot inactive, MazEF act inactive, BoNT F protease inactive, Vc quorum ag inactive and BoNT A protease inactive.
Screening CCc1nc2ccccc2c(C(=O)O)c1C returned Bead autofluor 22245, Anthrax LF prot inactive, MazEF act inactive, BoNT F protease inactive, Vc quorum ag inactive and BoNT A protease inactive.
`O=C(Cn1c(C(F)(F)F)nc2ccccc21)OCC(=O)c1c[nH]c2ccccc12` gave Bead autofluor inactive, Anthrax LF prot inactive, MazEF act inactive, BoNT F protease inactive, Vc quorum ag inactive and BoNT A protease 57.1.
`CC(=O)N(c1nnc(-c2ccc(C)cc2)s1)C1CCCC1` gave Bead autofluor inactive, Anthrax LF prot inactive, MazEF act inactive, BoNT F protease inactive, Vc quorum ag inactive and BoNT A protease inactive.
`CC1(C(=O)NS(=O)(=O)c2ccc(C#N)cc2)CCN1C(=O)Cc1ccc(-c2ccccc2)cc1` (centres undefined) gave Bead autofluor inactive, Anthrax LF prot inactive, BoNT F protease inactive, Vc quorum ag inactive and BoNT A protease inactive.
Screening Cc1cc(C)cc(OCc2ccc(C(=O)O)o2)c1 returned Bead autofluor inactive, Anthrax LF prot inactive, MazEF act inactive, BoNT F protease inactive, Vc quorum ag inactive and BoNT A protease inactive.
NC(=O)N/N=C/c1ccc(-c2ccc([N+](=O)[O-])cc2)o1 was read as Bead autofluor inactive, Anthrax LF prot inactive, MazEF act inactive, BoNT F protease inactive, Vc quorum ag inactive and BoNT A protease inactive.
`O=C(NC1CCCCC1)N(c1ccccc1)c1nnc(-c2cccc([N+](=O)[O-])c2)s1` gave Bead autofluor inactive, Anthrax LF prot inactive, MazEF act inactive, BoNT F protease inactive, Vc quorum ag inactive and BoNT A protease inactive.
For CCOc1ccc(-c2nnn(CC(=O)Nc3ccccc3OC)n2)cc1OCC the results were Bead autofluor inactive, Anthrax LF prot inactive, MazEF act inactive, BoNT F protease inactive, Vc quorum ag inactive and BoNT A protease inactive.
